Test results as given in PubChem BioAssay (NCATS).
Inconclusive results are not listed. A number with no mark means an inactive call. Activity calls are given as the source filed them. Calls come from the whole dose curve; as a rule, active = well fitted inhibition curve with a large enough effect; inconclusive = small, poorly fitted or top-dose-only effect; inactive = no such curve, though single readings can be large or run the other way.

What follows are compounds tested on Zika virus NS2B-NS3 protease (linked construct) (assay: Primary screen NINDS Rhodamine qHTS for Zika virus inhibitors (AID 1347160; note: nearly all actives have a fitted effect of over 55% in size)). Settings: purified NS2B-NS3 protease, Rhodamine110 substrate fluorescence; series mostly up to 57.1 µM; activity change, negative = inhibition: at the top concentration.
Outline: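 Aprotinin served as in-plate control. Conditions: 25 nM linked NS2B-NS3, pH 8.0 Tris buffer, titrated compounds, 15 min preincubation and 15 min reaction with 1.5 microM Rhod110 substrate at room temperature.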
% is set by controls: 0 for no effect and ±100 for the full control effect.

Structure (SMILES)	outcome	activity change, negative = inhibition
COc1cc(O)c2c(c1)/C=C/C[C@H](O)[C@H](O)C(=O)/C=C\C[C@H](C)OC2=O	inactive	
NS(=O)(=O)c1ccc(N2N=C(c3ccccc3)CC2c2ccccc2)cc1 (configuration not stated)		9.16%
COc1cc2c(NC3CCN(C(C)C)CC3)nc(N3CCC(F)(F)CC3)nc2cc1OCCCN1CCCC1		24.4%
COc1c(CCC(=O)O)cccc1O[C@@H]1O[C@H](CO)[C@@H](O)[C@H](O)[C@H]1O		-26.6% [at 33.1 µM]
NS(=O)(=O)Nc1ncnc(OCCOc2ncc(Br)cn2)c1-c1ccc(Br)cc1		35%
C/C(=N\N=C(N)N)c1cc(NC(=O)CCCCCCCCC(=O)Nc2cc(/C(C)=N/N=C(N)N)cc(/C(C)=N/N=C(N)N)c2)cc(/C(C)=N/N=C(N)N)c1		-81.1%
O=c1[nH]c2cccc(N3CCN(Cc4ccc(-c5ccccc5)cc4)CC3)c2o1		-3.84%
O=S(=O)(c1ccc(Cl)cc1)N1CCN(c2ccnc3cc(Cl)ccc23)CC1		-1.72%
CC(C)c1ccc(-c2cc(=O)c3ccccc3o2)cc1		-10.4%
C=C1C(=O)OC2/C=C(\C)CC/C=C(\C=O)C(OC)C(OC(=O)C(C)CC)C12 (configuration not stated)		-23.6% [at 33.1 µM]
C1=C/COCc2cc(ccc2OCCN2CCCC2)Nc2nccc(n2)-c2cccc(c2)COC/1		42.7%
Cc1cc(-c2cnc(N)c3c(-c4ccc5scnc5c4)csc23)n(C)n1		-0.913%
C/C(=C\CCC(C)C1=CCC2(C)OC3=C(CC12)C(=O)C(O)CC3)CO (configuration not stated)	inactive [at 33.1 µM]	
O=C1c2ccc(Nc3ccc(F)cc3F)cc2CCc2ccc(OCC(O)CO)cc21 (configuration not stated)		11.8%
CC(=O)OCC(=O)[C@@]12O[C@@H]1C[C@H]1[C@@H]3CC=C4C[C@@H](O)CC[C@]4(C)[C@H]3CC[C@@]12C		8.16%
O=c1nc(-c2ccccn2)sc2ccccc12		13.6%
COc1cc(C(=O)NC(=S)Nc2cccc(NC(=O)c3ccccc3)c2)cc(OC)c1OC		32.1%
C[C@H]1CC[C@@]2(OC1)O[C@H]1CC3[C@@H]4CC[C@@H]5C[C@@H](O[C@@H]6O[C@H](CO)[C@@H](O[C@@H]7O[C@H](CO[C@@H]8OC[C@@H](O)[C@H](O)[C@H]8O)[C@@H](O[C@@H]8O[C@H](CO)[C@H](O)[C@H](O)[C@H]8O)[C@H](O)[C@H]7O)[C@H](O)[C@H]6O)CC[C@]5(C)C4CC[C@]3(C)[C@H]1[C@@H]2C (some centres not stated)		-15.8% [at 15.1 µM]
CC(=O)OC1C(OC(=O)c2ccccc2)C2C(C)(C)CCC(OC(C)=O)C2(C)C23CCC(C)(C2)C(=O)CC13 (configuration not stated)		-15% [at 33.1 µM]

Structure (SMILES)	outcome	activity change, negative = inhibition
Cc1nnc(C[C@@H]2C=C(c3ccc(Cl)cc3)c3ccccc3-n3c(C)nnc32)o1		-18.1%
CC(C)S(=O)(=O)Nc1ccc(F)c(C(=O)c2c[nH]c3ncc(-c4cccnc4)cc23)c1F		-22.5%
Cc1nc(N2CCN(C(=O)c3ccco3)CC2)c2c3c(sc2n1)CCCC3		-13.9%
O=C(Nc1cc(C(F)(F)F)ccc1N1CCCCC1)c1ccncc1		-5.71%
CCC/C=C/C(=O)O[C@H]1CC(C)(C)CC2[C@@]13[C@H](O)C[C@]1(C)[C@@]2(CCC2[C@@]4(C)CC[C@H](O[C@@H]5O[C@H](C(=O)O)[C@@H](O)[C@H](O[C@@H]6O[C@H](CO)[C@H](O)[C@H](O)[C@H]6O[C@@H]6O[C@@H](C)[C@H](O)[C@@H](O)[C@H]6O[C@@H]6OC[C@](O)(CO)[C@H]6O)[C@H]5O[C@@H]5O[C@H](CO)[C@H](O)[C@H](O)[C@H]5O)C(C)(C)C4CC[C@]21C)O[C@H]3O (some centres not stated)		-24.8% [at 10.7 µM]
CCCCOc1ccc(S(=O)(=O)n2c(C)nc3ccccc32)cc1		6.03% [at 33.1 µM]
Cc1cc(F)ccc1[C@H]1C[C@@H](N2CCN3C(=O)CC[C@H]3C2)CCN1C(=O)N(C)[C@H](C)c1cc(C(F)(F)F)cc(C(F)(F)F)c1		-7%
CCOc1ccc(S(=O)(=O)N2CCCCCC2)c2ccccc12		3.72%
CC[C@@H](C)Nc1cc(C(=O)NC2CC3CCC(C2)N3c2ccc(C(=O)C3CC3)cn2)c(C)cc1C(N)=O (some centres not stated)		24.4%
CC1(C)CC[C@]2(C(=O)O[C@@H]3O[C@H](CO)[C@@H](O)[C@H](O)[C@H]3O)CC[C@]3(C)C(=CCC4[C@@]5(C)CC[C@H](O[C@@H]6O[C@H](C(=O)O)[C@H](O)[C@H](O)[C@H]6O)C(C)(C)C5CC[C@]43C)[C@@H]2C1 (some centres not stated)		-10.5% [at 15.1 µM]
Cc1cnn(-c2ccccc2)c1NC(=O)COCc1ccccc1	inactive	
CO[C@H]1O[C@@H]2O[C@@]3(C)CCC4[C@H](C)CCC([C@H]1C)[C@]42OO3 (some centres not stated)		13.3%
Cc1ccc(C)c(NC(=O)[C@@H]2CCCN2S(=O)(=O)c2cccc3cccnc23)c1		12.7%
C/C(=C\Cc1c(O)c(Cl)c(C)c(C=O)c1O)CC/C=C(\C)[C@H]1CC(=O)C(C)(C)O1		-18.2% [at 33.1 µM]
Cc1ccc(C(C)C)c(O[C@@H]2O[C@H](CO)[C@@H](O)[C@H](O)[C@H]2O)c1		-5.64% [at 33.1 µM]
CC(=O)OC[C@]12[C@H](OC(C)=O)C(=O)[C@@H]3[C@@H](O)[C@@]14O[C@@]3(C)COC(=O)c1cccnc1[C@@H](C)[C@H](C)C(=O)O[C@@H]([C@H](O)[C@@H]2OC(C)=O)[C@]4(C)O		-4.36% [at 15.1 µM]
C/C=C(/C)C(=O)OC1C=C2C3C(C)C(C)C(OC(=O)C(C)C(C)O)CC3(C)CCC2(C)C2(C)CC(OC(C)=O)C3C(C)(C)C(O)C(=O)CC3(C)C12 (configuration not stated)		-9.77% [at 15.1 µM]
CC(NC(=O)Cc1cc(F)cc(F)c1)C(=O)NC1C(=O)N(C)c2ccccc2-c2ccccc21 (configuration not stated)		109%
